Bioassay records as filed in PubChem.
RORg inh – qHTS for inhibitors of ROR gamma transcriptional activity | Nuclear receptor ROR-gamma (Mus musculus), P51450 | Drosophila S2 Gal4-RORgamma UAS-luciferase reporter, 20 h | Potency, µM (highest dose often 53.6 µM), for inactives: at the top dose activity change, negative = inhibition, most hits filed as inhibitors | 310,000 tested, 5.4% active | AID 2551, 2010; note: nearly all actives have a fitted effect of over 60% in size
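Luminescence from a UAS-regulated Photinus luciferase reporter in stably transfected Drosophila Schneider cells is measured; decreased signal marks ROR gamma inhibition. Fusion expression is induced by 700 uM copper sulfate for 20 hr.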
TDP1 cell CPT – qHTS for Inhibitors of human tyrosyl-DNA phosphodiesterase 1 (TDP1): qHTS in cells in presence of CPT; chicken DT40 Tdp1-/-;hTDP1 cells + 20 nM CPT, ATP luminescence, 48 h; Potency, µM (doses to about 46.2 µM), for inactives: at the top dose activity change, negative = growth inhibition, hits mostly inhibitors; 420,000 tested, 12% active; AID 686979, 2013; note: nearly all actives have a fitted effect of over 55% in size
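Chicken DT40 Tdp1-/- cells stably complemented with human TDP1 were seeded at 400 cells/well in medium containing 20 nM camptothecin, exposed to pin-transferred compounds, and grown at 37 °C for at least 48 hr. Viability was read as ATP luminescence.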
ELG1 repair inh – qHTS screen for small molecules that inhibit ELG1-dependent DNA repair in human embryonic kidney (HEK293T) cells expressing luciferase-tagged ELG1; HEK293T ELG1-luciferase reporter, luminescence, 16 h; DNA damage induced by 5-fluorouridine; 330,000 tested, 2.3% active; AID 504467, 2011; Potency, µM (highest dose often 46.1 µM), for the others: at the highest dose activity change, negative = inhibition, actives largely listed as inhibitors; note: nearly all actives have a fitted effect of over 55% in size
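In this reporter screen, reduction of luminescence relative to DMSO vehicle indicated activity. Compounds and 5-fluorouridine were added together to 2,000 cells per well, incubated for 16 hr at 37 °C, then developed with ONE-Glo.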
12-LOX inh – Primary qHTS assay for inhibitors of human arachidonate 12S-lipoxygenase (ALOX12): Round 2; Polyunsaturated fatty acid lipoxygenase ALOX12 (Homo sapiens), P18054; purified 12hLO, xylenol orange hydroperoxide absorbance; Potency, µM (top dose mostly 108 µM), inactives show top-dose activity change, negative = inhibition, actives largely listed as inhibitors; 580,000 tested, 1.1% active
Target sequence (P18054 whole entry, looked up): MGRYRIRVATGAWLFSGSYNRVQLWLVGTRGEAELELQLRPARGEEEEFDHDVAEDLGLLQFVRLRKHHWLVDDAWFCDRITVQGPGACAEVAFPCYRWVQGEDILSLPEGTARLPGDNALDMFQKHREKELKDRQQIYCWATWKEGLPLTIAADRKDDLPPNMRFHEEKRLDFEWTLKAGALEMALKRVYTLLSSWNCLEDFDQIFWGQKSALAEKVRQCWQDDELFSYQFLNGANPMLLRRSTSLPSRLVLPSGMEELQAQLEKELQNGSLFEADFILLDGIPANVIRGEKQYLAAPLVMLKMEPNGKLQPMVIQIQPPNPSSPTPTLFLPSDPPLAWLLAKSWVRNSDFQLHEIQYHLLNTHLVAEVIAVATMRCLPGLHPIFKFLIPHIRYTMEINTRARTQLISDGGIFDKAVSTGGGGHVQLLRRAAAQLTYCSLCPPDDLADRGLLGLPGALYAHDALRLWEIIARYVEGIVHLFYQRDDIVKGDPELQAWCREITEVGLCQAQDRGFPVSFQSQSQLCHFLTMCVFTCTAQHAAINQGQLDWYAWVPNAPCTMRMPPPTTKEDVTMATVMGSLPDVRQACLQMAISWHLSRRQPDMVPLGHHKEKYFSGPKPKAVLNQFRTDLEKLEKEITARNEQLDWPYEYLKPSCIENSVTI
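Hydroperoxide product was detected by ferrous iron/xylenol orange as the 573 to 405 nm absorbance ratio. Arachidonic acid at 40 uM (final) was turned over for 30 min at room temperature by 150 nM human 12hLO, pH 7.0 Hepes buffer, after 15 min compound preincubation.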
VP16 counter – VP16 counterscreen qHTS for inhibitors of ROR gamma transcriptional activity | Drosophila S2 Gal4-VP16 UAS-luciferase, luminescence, 20 h | Potency, µM (highest dose often 53.6 µM), inactives show top-dose activity, negative = inhibition, actives largely listed as inhibitors | 310,000 tested, 3.5% active | AID 2546, 2010;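 note: Gal4-VP16 expression switched on by copper sulfate through the metallothionein promoter; nearly all actives have a fitted effect of over 50% in size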
DT40 TDP1 no CPT – qHTS for Inhibitors of human tyrosyl-DNA phosphodiesterase 1 (TDP1): qHTS in cells in absence of CPT. Potency, µM (top dose mostly 46.2 µM), for inactives: at the top dose activity change, negative = growth inhibition, usual class: inhibitors. 420,000 tested, 15% active. DT40 Tdp1-/- hTDP1 cells, no CPT, ATP luminescence, 48 h; note: nearly all actives have a fitted effect of over 55% in size
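No-CPT arm: Tdp1-/-;hTDP1 DT40 cells (400/well) plus compounds, incubated ≥48 hr at 37 °C. Readout CellTiter-Glo luminescence.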
Starred values were filed as active, the others as inactive; i = inactive; ? = inconclusive; · = not tested or not shown; [ ] = dose if it differs, or a comment. Hits are enriched below; roughly 15% of the tested compounds scored in any of these assays. Calls come from the whole dose curve; as a rule, active = well fitted curve in the direction sought with a large enough effect; inconclusive = small, poorly fitted or top-dose-only effect, or another doubt; inactive = no such curve, though single readings can be large; an effect the other way counts as inactive or inconclusive. % is set by controls: 0 for no effect and ±100 for the full control effect; potency is the fitted concentration of half-maximal effect.

SMILES	RORg inh	TDP1 cell CPT	ELG1 repair inh	12-LOX inh	VP16 counter	DT40 TDP1 no CPT
Cc1noc(C)c1S(=O)(=O)N1[C@H]2CC[C@@H]1c1cnc(-c3ccc(F)cc3)nc1C2	·	·	·	20.3%	·	·
CC(=O)OC1CCC2(C)C(CCC3C2CC(=O)C2(C)C3CC(N3CC3)C2C(C)=O)C1 (stereo unspecified)	·	7.31µM*	·	22.4%	·	13µM*
CCNC(=O)NC(=O)COC(=O)c1cn(C)c2ccccc12	·	·	·	41.8%	·	·
CC(C)NC(=O)NC[C@H]1C[C@@H]2CCN1C[C@@H]2c1cc(-c2ccc(F)cc2)nn1C	·	·	·	55.2%[176 µM]	·	·
CC(O)(c1ccncc1)c1nc(-c2cccc(C(F)(F)F)c2)cs1 (stereo unspecified)	·	23.1µM*	·	-1.0%	·	20.6µM*
CC(=O)c1c(O)cc2c3c1OC(C)(C)C1CCC(C)(CC31)O2 (stereo unspecified)	·	20.6µM*	·	15.6%	·	13µM*
COc1ccc(C(=O)C(C)(C)NO)cc1	6.4%	?	1.5%	5.01µM*	-10.1%	?
C[N+](C)(Cc1ccccc1)CC(Br)CBr (stereo unspecified)	·	·	·	-45.7%	·	·
O=C(Cc1ccccc1)N1CCC(C(=O)O)(c2ccccc2)CC1	·	·	·	3.2%[6.33 µM]	·	·
CN1C(=S)CN=C(c2ccccc2)c2cc(Cl)ccc21	-34.3%	?	·	·	4.8%	15µM*
COC(=O)C1=C(c2ccc(OCc3ccccc3)cc2)C[C@@H]2CC[C@H]1N2C(=O)NCc1ccc(N(C)C)cc1	·	?	?	20.7%	·	?
O=C(COc1ccc2ccccc2c1)N1CCN(C2CCN(Cc3ccccc3)CC2)CC1	-47.7%	16.4µM*	-29.3%	-14.7%	-14.4%	?
O=C1c2ccccc2C(=O)N1Cc1nc2ccccc2c(=O)n1-c1ccccn1	31.9%	-0.5%	2.6%	-1.2%	-8.0%	-8.7%
C=C[C@H]1CN2CC[C@H]1C[C@@H]2CNC(=O)c1cccnc1SC	·	·	·	19.6%[176 µM]	·	·
COc1ccc(C(=O)c2c(C)n(CCN3CCOCC3)c3ccccc23)cc1	26.8%	?	·	?	-6.6%	23.7µM*
CC12CCC3C(CCC4(O)CC(O)CCC34C=O)C1(O)CCC2C1=CC(=O)OC1 (stereo unspecified)	·	10.3µM*	·	-3.2%	·	7.31µM*
CCOc1ccc(CCNC(=O)c2cc3c(-c4ccc(OC)c(OC)c4)nn(C)c3s2)cc1OCC	·	4.11µM*	·	?	·	3.66µM*
COc1ccc(CCn2c(O)c(C=NCCN3CCCCC3)c(=O)[nH]c2=O)cc1OC	4.2%	3.1%	6.4%	-7.2%	-1.3%	9.0%
O=C(NC[C@H]1C[C@@H]2CCN1C[C@@H]2CN1CCC(Cc2ccccc2)CC1)Nc1ccsc1	·	·	·	-5.2%	·	·
CCCN1CCN(Cc2cc(C(C)=O)ccc2OC)CC1	·	·	·	10.0%	·	·
CCN(CC)C(=O)c1ccc2c(c1)C1C(Cl)C(Sc3ccccc3[N+](=O)[O-])CC1C(C(=O)O)N2 (stereo unspecified)	-3.4%	?	-26.8%	·	?	20.6µM*
COc1ccc(CCNCc2ccc(Br)cc2)cc1OC	9.7%	20.6µM*	-29.0%	i	8.2%	?
CC(C)C(=O)c1cn(Cc2ccc(C#N)cc2)c2ccccc12	?	29.1µM*	18.4µM*	-6.1%	-3.2%	?
C=C[C@H]1CN2CC[C@H]1C[C@@H]2CNS(=O)(=O)c1ccc(NC(C)=O)cc1	·	·	·	18.6%[176 µM]	·	·
CCCCCCn1c(=O)c(C(=O)Nc2c(C)n(C)n(-c3ccccc3)c2=O)c(O)c2ccccc21	1.5%	5.17µM*	-13.8%	8.4%	3.6%	6.51µM*
SMILES	RORg inh	TDP1 cell CPT	ELG1 repair inh	12-LOX inh	VP16 counter	DT40 TDP1 no CPT
COc1ccc2c(c1)NP(=S)(Oc1ccccc1)N2 (stereo unspecified)	-23.3%	?	?	-13.6%	-7.9%	14.6µM*
CCCC1CCC(NC(C)C)CC1 (stereo unspecified)	·	·	·	26.1%	·	·
CCOC(=O)[C@]12Cc3ccc4ccccc4c3[C@H]1N(Cc1ccccc1)C(=O)c1ccccc12	·	?	·	-20.0%	·	?
CCCc1nn(C)c2c1C(c1ccncc1)C(C#N)=C(N)O2 (stereo unspecified)	-25.9%	?	15.0%	0.0%	-1.0%	29.1µM*
CC(C)(C)c1ccc(-c2cn(C[C@H]3CC4CCN3C[C@@H]4C(=O)Nc3ccccc3)nn2)cc1 (stereo partly specified)	·	·	·	5.5%	·	·
c1ccc(N2CCN(c3ccccc3)CC2)cc1	·	10.0%	·	·	·	-15.6%
C=C[C@H]1CN2CC[C@H]1C[C@@H]2CNCc1ccc2c(c1)OCO2	·	·	·	101.0%[176 µM]	·	·
CCN1C(=O)C(=C2C=C(C)OC(C)=C2)C(=O)N(CC)C1=S	18.2%	-4.1%	3.3%	-6.7%	5.9%	-0.6%
S=P(NCCSCc1ccccc1)(N1CC1)N1CC1	·	3.66µM*	·	-15.0%	·	7.31µM*
COc1ccc(N2CCN(C(CNC(=O)Oc3ccccc3)c3cccnc3)CC2)cc1 (stereo unspecified)	-3.2%	-7.9%	0.5%	1.0%	-11.3%[0.365 µM]	-24.9%
O=C(CCC1CCN(Cc2ccccc2)CC1)c1ccc2c(c1)NCCCC2	·	?	·	-8.4%[22.9 µM]	·	11.9µM*
O[C@@H]1[C@@H]2O[P@@](O)(=S)OC[C@H]2O[C@H]1n1cnc2cc(Cl)c(Cl)cc21	-2.6%	·	·	·	-7.7%	·
CCOC(=O)c1cccc(NC(=O)c2c(O)[nH]c(=O)[nH]c2=O)c1	·	0.4%	·	?	·	-7.0%
COc1ccc(CCNCc2ccncc2)cc1OC	-16.1%	-24.6%	?	18.1%	-10.0%	-14.5%
CN1CCC(O)(c2ccc(Cl)cc2)C(C(=O)c2ccc(Cl)cc2)C1 (stereo unspecified)	-4.5%	2.59µM*	2.0%	?	-0.3%[10 µM]	2.91µM*
COC(=O)C1=C(c2ccc(-c3ccccc3)c(F)c2)C[C@@H]2CC[C@H]1N2C(=O)NCc1cc(C)oc1C(F)(F)F	·	?	-16.7%	?	·	14.6µM*
CCOC(=O)[C@]12Cc3cc(OC)c(OC)cc3[C@H]1N(Cc1ccccc1)C(=O)c1ccccc12	·	?	·	1.1%	·	14.1µM*
CC1CCN(C[C@H]2CN3CC[C@H]2C[C@@H]3CNC(=O)Nc2cccc(C#N)c2)CC1	·	·	·	49.1%[176 µM]	·	·
COc1cccc(C2Nc3ccccc3C(=O)N2Cc2ccccc2)c1 (stereo unspecified)	·	-2.4%	·	19.3%	·	?
